Laboratory results as given in PubChem BioAssay (NCI).
Compounds without any hit were thinned out: in the full panel of roughly 83,000, 20% have a hit.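 Each cell line was grown in a 96-well plate and treated with one concentration of compound for 48 hours. Values below 10 were considered active.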 Values without a mark were called inactive. Activity calls are given as the source filed them.

What follows are compounds tested on SF-295 CNS (assay: NCI-60 one-dose screen, 48 h (100 = growth as untreated, 0 = no growth, -100 = all killed)). Conditions: 10 µM unless noted.
`CCOC(=O)CC1CSC(Nc2ccccc2)=N1` (centres undefined) was tested, and the growth was 104%.
With `O=S(=O)(Nc1cc(Sc2cccc3cccnc23)c(O)c2ccccc12)c1ccccc1` the growth was 21.7%.
`COc1ccc(C(=O)c2cc3c(N)c(C(=O)Nc4ccccc4)sc3nc2C)cc1` gave a growth of 26.9%.
`N=c1c(S(=O)(=O)c2ccccc2)cc2c(=O)n3ccccc3nc2n1CC1CCCO1` (centres undefined) was tested, and the growth was 112%.
Work on `CC(C)(C)c1cc(Cl)c(O)c(CNCCO)c1` yielded a growth of 97%.
`CCN(CC)CCN1C(=O)c2c(c(C)c3c(oc4ccc(O)cc43)c2C)C1=O` showed a growth of 89.7%.
For `Fc1cccc(-c2ccc3c(c2)C2(CCNCC2)CN3)c1`, the growth was 95.4%.
`C=CC(=O)Nc1ccc(Oc2nccc(Nc3nnc(-c4ccc(C)cc4)s3)n2)cc1` showed a growth of 56.9%.
Compound `NC1(CO)COC(c2ccccc2)OC1` (centres undefined) has a growth of 113%.
In the case of `CCNc1ccc(-c2nc3ccccc3n3cccc23)cc1`, the growth is reported as 69%.
`CC[N+]1(CC)CC[N+]2(CCCC(C)CC2)CC1` (centres undefined) gave a growth of 98.8%.
`N=C(N)c1ccc(-c2ccc(-c3ccccc3)s2)cc1` showed a growth of 40.6%.
Compound `O=C(CSc1nc(-c2ccccc2)cc(=O)[nH]1)Nc1nc(-c2ccccc2)cs1` has a growth of 76.4%.
In the case of `Cc1nnc(-c2ccc3c(c2)nc(/C=C/c2ccccc2)n3C2CCCCC2)o1`, the growth is reported as 76.1%.
For `O=S(=O)(NCCNc1nccc(-c2c(-c3ccc(F)c(O)c3)nc3sccn23)n1)c1ccc(F)cc1`, the growth was 53.4%.
Compound `CCN(CC)CCCN1C(=O)c2c(c(C)c3c(oc4ccc(O)cc43)c2C)C1=O` has a growth of 109%.
In the case of `CCCCCCCCCCCCCCCCCC1=NC(C)(C)CN1CC(C)O` (centres undefined), the growth is reported as 95.9%.
For `C#CC#CC#CC#CC#CC#CC#CC#CCC1OC[C@H](COC(=O)O[C@@H](C(=O)O[C@H]2C[C@@]3(O)[C@@H](OC(=O)c4ccccc4)[C@@H]4[C@]5(OC(C)=O)CO[C@@H]5C[C@H](O)[C@@]4(C)C(=O)[C@H](OC(C)=O)C(=C2C)C3(C)C)[C@@H](NC(=O)c2ccccc2)c2ccccc2)O1` (some centres undefined), the growth was 15.2%.
`Cc1ccc(Cl)cc1NC(=O)c1sc2nc3c(cc2c1N)C(=O)CCC3` was tested, and the growth was 4.01% (active).
Compound `CC(=O)Oc1ccc(OC(C)=O)c2ccccc12` has a growth of 105%.
`O=C(NNC(=O)c1nc2cc(F)ccc2n2cccc12)c1cnccn1` was tested, and the growth was 21.6%.
Compound `C[C@H](C(=O)N(CCc1ccc(Cl)c(Cl)c1)Cc1cncs1)[C@@H]1CC[C@H](C[C@H](C)n2cc(CN3CCC(c4ccc(Cl)cc4)CC3)nn2)O1` has a growth of 99.2%.
`O=C(CC(=O)Nc1cccc(C(=O)O)c1)Nc1cccc(C(=O)O)c1` showed a growth of 106%.
For `C=C1CC[C@@H]2C(C)(C)[C@@H](O)CC[C@@]2(C)[C@@H]1COc1ccc2ccc(=O)oc2c1`, the growth was 62.5%.
`CCS/C(Nc1ccccc1)=C(\C#N)C(=O)Nc1ccc(OC)cc1` gave a growth of 32.6%.
Compound `Nc1nc(NC(=O)Nc2ccc(C(=O)O)cc2)nn1-c1ccc(S(N)(=O)=O)cc1` has a growth of 104%.
`N#Cc1c(-c2ccccc2)nc(SCc2nnc(-c3ccc(Cl)cc3)o2)[nH]c1=O` gave a growth of 89.5%.
Work on `CCN(CC)c1ccc(/C=N/NC(=O)Cc2ccc(Nc3ccnc(C(F)(F)F)c3)cc2)c(O)c1` yielded a growth of 17.9%.
Work on `CC[C@]12C=CCN3CC[C@@]4(c5ccc(OC)cc5N(C)[C@H]4[C@@](O)(C(=O)OC)[C@@H]1OC(=O)CCC[P+](c1ccccc1)(c1ccccc1)c1ccccc1)[C@@H]32` yielded a growth of 23.3%.
Compound `Oc1c(CN2CCC(N3CCCCC3)CC2)cc(Cc2cc(CN3CCC(N4CCCCC4)CC3)c(O)c3ncccc23)c2cccnc12` has a growth of 31.1%.
`Nc1c(C(=O)Nc2cccc(Cl)c2)sc2nc3c(cc12)CCCC3` showed a growth of 91.6%.
`C=C(c1ccc(OC)c(/C=C/C(=O)c2ccc3c(c2)OCO3)c1)c1cc(OC)c(OC)c(OC)c1` was tested, and the growth was 10.7%.
For `CCCCCN(CCCCC)CC(O)c1cc(C)c2ccc3cc(C(C)C)ccc3c2c1` (centres undefined), the growth was 103%.
`O=C1/C=C/[C@@H](O)[C@@H]2C[C@@H](O)C[C@H]2/C=C/CCC[C@H](CCO)O1` gave a growth of 12.1%.
For `CC(=O)/C(=C/c1ccc([N+](=O)[O-])cc1)C(=O)c1ccccc1`, the growth was 93.3%.
In the case of `CC1(C)CC[C@]23CC[C@]4(C)[C@H](CC[C@@H]5[C@@]6(C)C/C(=C/c7ccncc7)C(=O)C(C)(C)[C@@H]6CC[C@]54C)[C@H]2[C@H]1OC3`, the growth is reported as 90.9%.
With `CCCCCCCC/C=C\CCCCCCCCOc1ccc(CC(=O)NCC[N+]2(C)CCOCC2)cc1` the growth was 85.7%.
For `O=C(NNc1cnccn1)c1nc2cc(F)ccc2n2cccc12`, the growth was 12.9%.
`O=C(C1=Cc2cc3ccccc3n2Cc2cnnn21)c1ccc(O)cc1` showed a growth of 56.9%.
